# Source: PubChem BioAssay AID651774 (Broad Institute, 2012)
# Entries with a potency or affinity are not part of this list. Calls of active or inactive are those of the source. No rule for the calls is given here.
# Experiment: cytotoxicity in HeLa cells, dose response, cytotoxicity control, cell-based, 24 h, dry powder (AID 651774)
# Settings: HeLa viability, CellTiter-Glo ATP luminescence; series mostly up to 35 µM
row,Structure (SMILES),outcome
1,CC(C(=O)NC1CCCC1)c1ccc(-c2ccccc2)cc1 (stereo not drawn),inactive
2,N#Cc1cccc(CC(=O)NC2CCCC2)c1,inactive
3,O=C(Cc1ccc(-c2ccccc2)cc1)NCc1ccccc1,inactive
4,COc1ccc(CC(=O)NC2CCCC2)cc1,inactive
5,O=C(O)Cc1ccc(-c2ccccc2)cc1,inactive
6,O=C(Cc1cccc(-c2ccccc2)c1)NC1CCCC1,inactive
7,COc1ccccc1CC(=O)NC1CCCC1,inactive
8,O=C(Cc1ccccc1F)NC1CCCC1,inactive
9,O=C(Cc1ccc(C(F)(F)F)cc1)NC1CCCC1,inactive
10,O=C(Nc1nnc(-c2ccc3c(c2)OCCO3)o1)C1CCCCC1,inactive
11,c1ccc(CNc2nn[nH]n2)cc1,inactive
12,O=C(Cc1ccc(-c2ccccc2)cc1)N1CCC(F)(F)CC1,inactive
13,CCn1nnnc1NCc1ccc(N2CCCC2)cc1,inactive
14,CC(C)c1ccc(CNc2nnn(C)n2)cc1,inactive
15,CC(C)c1ccc(CNc2nn[nH]n2)cc1,inactive
16,O=C(Cc1ccc(-c2ccccc2)cc1)NC1CCOCC1,inactive
17,O=C(Cc1ccc2ccccc2c1)NC1CCCC1,inactive
18,O=C(Cc1ccccc1C(F)(F)F)NC1CCCC1,inactive
19,O=C(Cc1cccc(Cl)c1)NC1CCCC1,inactive
20,CCn1nnc(NCc2ccc(C(F)(F)F)cc2)n1,inactive
21,CN(C)C(=O)Cc1ccc(-c2ccccc2)cc1,inactive
22,CN(Cc1ccc(N2CCCC2)cc1)c1nnnn1C,inactive
23,Cc1ccc(CC(=O)NC2CCCC2)cc1,inactive
24,O=C(Cc1ccc(-c2ccccc2)cc1)NC1CCCC1,inactive
25,CCNC(=O)Cc1ccc(-c2ccccc2)cc1,inactive
26,O=C(Cc1ccccc1Cl)NC1CCCC1,inactive
27,O=C(Cc1ccc(-c2ccccc2)cc1)N1CCC1,inactive
28,c1cc(N2CCCC2)ccc1CNc1nn[nH]n1,inactive
